# Prx2 Sm inh: inhibitors of Schistosoma mansoni peroxiredoxin 2. actives 0.07% (n = 65,000). Potency, µM. S. mansoni Prx2 activity coupled to TGR/GSH (TGR is thioredoxin glutathione reductase), NADPH fluorescence loss, qHTS
#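 Coupled assay in which S. mansoni TGR passes NADPH reducing equivalents via glutathione to Prx2, which reduces H2O2. Compounds were preincubated 15 min at room temperature with 25 nM TGR/50 nM Prx2 mix. Kinetic NADPH fluorescence loss (ex 365/em 450 nm) was monitored.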
# AmpC inh det: AmpC beta-lactamase inhibition, detergent assay; P00811; purified AmpC, nitrocefin hydrolysis with detergent; Potency, µM (series often up to 28.7 µM), inactives show top-dose activity change, negative = inhibition; actives 0.09% (n = 71,000); AID 584; active = well fitted curve in the direction sought with a large enough effect; inconclusive = small, poorly fitted or top-dose-only effect; also: % is scaled to controls: 0 for no effect and ±100 for the full control effect
# Target sequence (P00811 whole entry, looked up): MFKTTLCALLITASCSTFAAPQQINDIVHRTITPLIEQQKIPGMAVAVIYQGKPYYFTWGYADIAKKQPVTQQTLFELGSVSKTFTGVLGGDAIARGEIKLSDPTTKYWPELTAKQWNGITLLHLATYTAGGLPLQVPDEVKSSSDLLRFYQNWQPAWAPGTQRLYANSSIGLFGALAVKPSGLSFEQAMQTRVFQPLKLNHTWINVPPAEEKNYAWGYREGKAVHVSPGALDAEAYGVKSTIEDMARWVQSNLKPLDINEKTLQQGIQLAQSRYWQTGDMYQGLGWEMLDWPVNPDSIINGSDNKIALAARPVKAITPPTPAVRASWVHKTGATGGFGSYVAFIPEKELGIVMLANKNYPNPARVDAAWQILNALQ
#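 E. coli AmpC (5.3 nM) in 20 mM phosphate pH 7.0 with 0.01% Triton X-100, preincubated 15 min RT with compound; nitrocefin (2 uL of 800 uM stock) hydrolysis followed by 480 nm absorbance every 20 s over 4 min.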
# AmpC inh no det: blocks E. coli AmpC beta-lactamase in absence of detergent. actives 1.8% (n = 71,000). Potency, µM (titrated, usually from 28.7 µM), inactives show at the highest dose activity change, negative = inhibition. AmpC nitrocefin hydrolysis, absorbance 480 nm, no detergent. P00811; also: % of control where 0% means no effect
#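 AmpC in 20 mM phosphate buffer pH 7.0 was preincubated 15 min at room temperature with compounds. Nitrocefin (800 uM stock) was then added and hydrolysis followed at 480 nm every 20 s for 4 min.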
# Anthrax LT inh: blocks cellular internalization of anthrax lethal toxin; Cells, anthrax lethal toxin internalization, FRET ratio (460/530); Potency, µM (doses to about 40 µM), for the others: at the top dose activity change, negative = inhibition, hits mostly inhibitors; actives 0.67% (n = 70,000); also: % is scaled to controls: 0 for no effect and ±100 for the full control effect; nearly all actives have a fitted effect of over 50% in size
# The depositor's hits bear a star; u = inconclusive; x = no result shown; + = active, no number; [ ] = remark or other dose. Rows were chosen to be rich in hits. Some 2.4% of all compounds tested hit in one or more screens of this group. Unless noted, calls follow the shape of the full dose curve. Potency is read from the fitted curve at half-maximal effect.
SMILES,Prx2 Sm inh,AmpC inh det,AmpC inh no det,Anthrax LT inh
O=C(CSc1nnc(-c2ccc(Cl)cc2)n1Cc1ccco1)Nc1ccc2c(c1)OCCO2,>57,-5.9%,+[single pt active],u
Cc1ccc(C2CC(c3ccccc3C)n3nc(N)nc3N2)cc1 (stereo not given),>57,8.9%,3.98µM*[single pt active],1.9%
Nc1nc2n(n1)C(c1ccco1)CC(c1ccc(F)cc1)N2 (stereo not given),>57,13.3%,32.9%,-2.6%
Cc1ccccc1-c1cncnc1Nc1ccccc1,>57,8.9%,10.9%,9.9%
CC(C)Oc1ccc(NC(N)=O)cc1,>57,-2.0%,19.9%,u
Cc1ccc(NC(=O)c2c(-c3c(F)cccc3Cl)noc2C)cc1F,x,-1.6%,-18.2%,10µM*
O=C(Cc1cc(=O)[nH]c(=O)[nH]1)NCC1CCCO1 (stereo not given),>57,9.4%,71.3%,3.98µM*
NCS(=O)(=O)O,>57,-2.7%[5.75 µM],-1.2%[5.75 µM],-3.5%[8 µM]
CCC(=O)N1CCc2cc(S(=O)(=O)NC(Cc3ccccc3)C(=O)NC3CCCC3)ccc21 (stereo not given),>57,-3.4%,17.8%,5.5%
O=C(CSc1nnc(Cc2csc(Nc3cccc(Cl)c3)n2)o1)N1CCc2ccccc21,>57,0.6%,12.6µM*,-26.2%
O=C(NCCCN1CCOCC1)c1c(O)c2ccccc2[nH]c1=O,>57,-3.0%,23.9%,3.1%
COc1cc(SC)ccc1C(=O)Nc1ccc2c(c1)OCCO2,>57,5.4%,29.0%,10µM*
O=C(C1CC(c2ccc(F)cc2)=NO1)N1CCCCC1 (stereo not given),>57,-3.9%,1.0%,6.0%
Nc1nc2n(n1)C(c1ccccc1)CC(c1ccc(F)cc1)N2 (stereo not given),>57,14.3%,3.98µM*[single pt active],-1.4%
Cc1csc(NC(=O)CCCSc2nc3ccccc3s2)n1,>57,2.5%,0.6%,-17.7%
c1ccc(-c2nnc(N3CCN(c4ccccn4)CC3)c3ccccc23)cc1,>57,-3.9%,39.2%,10µM*
COC(=O)c1cccc(C(=O)Nc2ccc(C)cc2)n1,>57,-3.7%,23.1%,5.01µM*
CCOC(=O)C1CCN(CCC(=O)Nc2cccc(Cl)c2)CC1,>57,1.0%,-9.9%,10µM*
Cc1cccc(CN2CCC(CNC(=O)C3CCCN(S(=O)(=O)c4cnc[nH]4)C3)CC2)c1 (stereo not given),>57,12.4%,3.16µM*[single pt active],-10.6%
COc1ccc(OC)c(C2CC(=O)N3CN(c4ccc(C)c(Cl)c4)CSC3=C2C#N)c1 (stereo not given),>57,11.0%,-7.6%,-15.1%
CC(CN1CCCCC1)OC(=O)c1ccc2c(c1)OCO2 (stereo not given),>57,-1.1%,-10.1%,-3.5%
CC(=O)C1=C(C)Nc2ncnn2C1c1cccc(OCc2ccccc2)c1 (stereo not given),>57,12.1%,3.98µM*[single pt active],6.2%
O=C(CC1(O)C(=O)Nc2cc(Cl)cc(Cl)c21)c1ccccc1O (stereo not given),>57,10µM*,12.6µM*,-4.6%
COc1ccccc1CN1CCCC2(CCN(S(C)(=O)=O)CC2)C1,>57,-0.2%,-1.6%,-1.1%
CCN1CCCC1CNC(=O)C1CCN(Cc2nc(-c3cccc(Br)c3)oc2C)CC1 (stereo not given),>57,-4.0%,49.6%,6.31µM*
SMILES,Prx2 Sm inh,AmpC inh det,AmpC inh no det,Anthrax LT inh
COc1ccc(C2CC(c3ccc(Cl)cc3Cl)n3nc(N)nc3N2)cc1 (stereo not given),>57,14.4%,107.8%,14.1%
CCOC(=O)N1CCN(S(=O)(=O)c2ccc(C)c(C)c2C)CC1,>57,-8.5%,62.9%,17.0%
COc1cc(C)c(S(=O)(=O)NCc2ccc3c(c2)OCO3)cc1C,>57,11.1%,3.16µM*[single pt active],u
O=C(NCc1ccccc1)c1c[nH]c2ccc(S(=O)(=O)Nc3ccc4c(c3)OCCO4)cc2c1=O,>57,-2.2%,10µM*,-6.0%
Cc1cc(C)n(-c2nc3ccccc3nc2N2CCN(S(=O)(=O)c3ccc(F)c(C)c3)CC2)n1,>57,-2.1%,71.8%,15.2%
CCC(C)(C)C,x,7.1%,-5.5%,-12.5%
CCCCCCc1ccc(-c2ccc(C#N)cc2)cc1,x,14.4%,-9.6%,u
CCCCCCNC(=O)c1c(O)c2ccccc2[nH]c1=O,>57,2.0%,12.6µM*,21.8%
CCOC(=O)C1CCCN(c2c(NCCN(C)Cc3ccccc3)c(=O)c2=O)C1 (stereo not given),>57,12.9%,3.98µM*[single pt active],-13.2%
CN(C)C(=O)Cn1nc(-c2ccccc2)c2ccccc2c1=O,>57,-3.2%,10.6%,4.1%
COc1ccc(OC)c(NC(=O)c2cc(-c3cc(Cl)ccc3O)n[nH]2)c1,>57,-1.0%,10µM*,x
Cc1cc2c(nc1C)CCCN2C[C@H](C)O/N=C1/[C@H]2O[C@@H]2[C@@H](O)[C@H]2[C@H]1CCn1c(=O)n(-c3ccccc3)c(=O)n12,x,x,x,-3.8%[8 µM]
O=C(Nc1ccccc1)N1CC2(CCN(C(=O)c3cnccn3)CC2)C1,>57,-3.0%,-7.1%,3.1%
C=CCSc1nnc(Cc2cc(=O)[nH]c(=O)[nH]2)n1-c1cc(C)ccc1C,>57,13.6%,4.0%,-26.1%
COc1ccc(-c2nc(CS(=O)CC(=O)NCc3ccco3)c(C)o2)cc1OC (stereo not given),>57,11.7%,3.98µM*[single pt active],-2.1%
Cc1nc2ccc(S(=O)(=O)NC(C(=O)NCc3cccs3)C(C)C)cc2s1 (stereo not given),>57,10.7%,3.98µM*[single pt active],-13.1%
CCOc1ccc(-n2c(Cc3cc(=O)[nH]c(=O)[nH]3)nnc2SC(C)C(=O)OC)cc1 (stereo not given),>57,10.0%,24.5%,-7.8%
CCCSc1nc(C)cc(=O)[nH]1,>57,-2.8%,-13.5%,-15.1%
COc1ccccc1S(=O)(=O)Cc1ccc(C(=O)N2CCN(c3ccccc3)CC2)o1,>57,1.1%,97.3%,3.8%
CN1CCN(c2ncc3ncc(=O)n(CCc4ccccc4)c3n2)CC1,>57,-1.4%,10.4%,9.8%
COc1cc2[nH]c(=O)c(C(=O)NCCCN3CCCCC3)c(O)c2cc1OC,>57,8.6%,30.6%,12.6µM*
Cc1nc2ccc(S(=O)(=O)NC(CC(C)C)C(=O)O)cc2s1 (stereo not given),>57,9.0%,1.0%,-5.2%
O=C(O)c1cc2c(cc1S(=O)(=O)O)[C@H]1[C@@H]([C@H]3[C@H]2[C@@]2(Cl)C(Cl)=C(Cl)[C@]3(Cl)C2(Cl)Cl)[C@]2(Cl)C(Cl)=C(Cl)[C@@]1(Cl)C2(Cl)Cl,>57,-5.9%[5.75 µM],10.8%[5.75 µM],-10.2%[8 µM]
COc1cccc(C2CC(c3ccc(C)cc3)Nc3nc(N)nn32)c1 (stereo not given),>57,7.4%,3.98µM*[single pt active],-1.2%
CCCc1cc(C(=O)Nc2sc3c(c2C#N)CCC3)no1,>57,9.8%,3.98µM*[single pt active],u
CCc1ccccc1N1CC23C=CC(O2)C(C(=O)OCC(C)C)C3C1=O (stereo not given),>57,8.3%,40.9%,9.1%
COc1ccc(Nc2nc(N3CCCC3)nc3ccccc23)c(OC)c1,>57,-1.4%,53.6%,12.6µM*
